Among all 50,000 compounds or so, about 800 (1.6%) showed an effect of 50% or more. The entries come from a sample that favours strong results as a whole.

Bcl-2-like protein 10 (Homo sapiens), sequence (Q9HD36 whole entry, looked up): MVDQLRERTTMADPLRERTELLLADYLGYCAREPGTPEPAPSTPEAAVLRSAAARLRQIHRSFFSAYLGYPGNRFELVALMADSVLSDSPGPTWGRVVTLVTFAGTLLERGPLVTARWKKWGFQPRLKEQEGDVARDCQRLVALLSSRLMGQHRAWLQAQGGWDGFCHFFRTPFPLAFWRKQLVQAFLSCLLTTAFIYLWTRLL

The experiment concerns the target Bcl-2-like protein 10 (Homo sapiens) (UniProt Q9HD36). The experiment can be described thus: Phenotype converters, Bcl-B/TR3 peptide binding displacement, primary biochemical FP (AID 1240).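 Also: 0% = Bcl-B with tracer peptide and DMSO and 100% = tracer peptide lacking Bcl-B.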 Particulars: GST-Bcl-B / FITC-TR3 peptide fluorescence polarization; stronger effect = higher value; compound at 3.75 mg/L. For orientation: In fluorescence polarisation assays a small probe gives low polarisation when free and higher when bound to something large.
Consider `O=C1NC(=S)NC(=O)C1=Cc1ccccc1OS(=O)(=O)c1ccc([N+](=O)[O-])cc1`, for which the displacement came out at -7.8%.

As to `CCOc1cccc(-c2cc(C(=O)N3CCN(C)CC3)c3ccccc3n2)c1`, the displacement worked out at -5.5%.

Take `COc1ccc(N(CC(=O)NCc2ccccc2)S(=O)(=O)c2ccc(C)cc2)cc1`: the displacement worked out at -1.4%.

Consider `COc1ccc(C2/C(=C(\O)c3ccc(Cl)cc3)C(=O)C(=O)N2c2cccnc2)c(OC)c1` (centres undefined), for which the displacement was -7.1%.

Take `O=c1[nH]c(=O)n(-c2cccc(C(F)(F)F)c2)c(O)c1C=C1C=CC=N1`: the displacement was determined as 6.3%.

Take `O=[N+]([O-])c1cccc(Cl)c1N1CCOCC1`: the displacement was 3.9%.

In the case of `CC(=O)NC1=NC(=O)/C(=C\c2ccc3c(c2)OCO3)S1`, the displacement stood at 130%.

Regarding `CN(C)c1ccnc2sc(C(=O)c3ccc(Br)cc3)c(N)c12`, the displacement was found to be 10%.

For the molecule `CCOC(=O)c1ccc(-c2ccc(/C=C3/C(=O)NC(=O)N(c4ccccc4)C3=O)o2)cc1`, the displacement is 88.5%.

For `COc1cc(CNc2ccc(Br)cc2C)cc(OC)c1OC`, the displacement is 13.2%.

`CCOc1cc(/C=C2/SC(=S)N(C)C2=O)ccc1OS(=O)(=O)c1ccc(C)cc1`: the displacement was -1.9%.

`Cc1cc(C)cc(-n2c(O)c(/C=C3\C=Nc4ccccc43)c(=O)[nH]c2=O)c1`: the displacement was 71.2%.

Take `O=C(Cn1cc(/C=C2\SC(=O)NC2=O)c2ccccc21)Nc1ccccc1`: the displacement was -4.9%.

Take `O=C(/C=C/c1ccccc1)C1=C(O)C(=O)N(c2ccccn2)C1c1ccccc1F` (centres undefined): the displacement was 93.5%.

For the molecule `COc1cc(C=C2C(=O)NC(=O)NC2=O)ccc1OCCSc1ccc(C)cc1`, the displacement amounted to 64.1%.

As for `Cc1cc(C)cc(N2C(=O)NC(=O)/C(=C\c3cn(C)c4ccccc34)C2=O)c1`, the displacement came to 144%.

For the molecule `COc1ccc(/C=C2\C(=O)NC(=O)N(c3ccc(F)cc3)C2=O)cc1OC`, the displacement is -27.7%.

Consider `Cc1ccccc1-c1cc(C(=O)N2CCOCC2)c2ccccc2n1`, for which the displacement was found to be 4%.

In the case of `CCOc1ccc(S(=O)(=O)NCc2ccccc2Cl)c2ccccc12`, the displacement stood at 3.4%.

In the case of `Cc1c(NC(=O)/C=C/c2cn(-c3ccccc3)nc2-c2ccccc2)c(=O)n(-c2ccccc2)n1C`, the displacement amounted to 70%.

Turning to `COc1ccc(C2C(C(=O)OC(C)C)=C(C)N=c3s/c(=C\c4cc(OC)ccc4OC)c(=O)n32)cc1` (centres undefined), the displacement turned out to be 6.4%.

On to `Cc1ccc(Cc2cnc(NC(=O)c3cccc([N+](=O)[O-])c3)s2)cc1`, for which the displacement is 26.3%.

On to `COc1ccc(NC(=O)c2ccc(S(=O)(=O)N3CCOCC3)cc2)c2ccccc12`, for which the displacement was -8.9%.

As to `O=c1/c(=C/c2cc([N+](=O)[O-])ccc2Cl)sc2nc3ccccc3n12`, the displacement is -7.5%.

On to `C=CCc1ccccc1OCCOc1ccc(Br)cc1/C=C1/SC(=S)N(C)C1=O`, for which the displacement is -1.8%.

Regarding `CCC(=O)Nc1cccc2c1C(=O)c1ccccc1C2=O`, the displacement came out at 11.2%.

Take `CCO/C=N/C1=C(C#N)C(c2ccccc2)C2=C(CC(C)(C)CC2=O)O1` (centres undefined): the displacement was found to be 4.5%.

For `CC(=O)c1cccc(NC(=O)/C(=C\c2ccc(Br)cc2)NC(=O)c2ccc(C)cc2)c1`, the displacement was 2.4%.

Turning to `Cc1ccc(-c2[nH]n3c(=O)c4c(nc3c2C)CCS4)cc1`, the displacement was -0.6%.

In the case of `COc1ccc(NC(=O)C(=O)NCc2ccc(C)cc2)c(OC)c1`, the displacement stood at 10.4%.

As for `Cc1ccccc1C(=O)Nc1cccc(NC(=O)c2ccc(-c3ccc(Br)cc3)o2)c1`, the displacement turned out to be 21.4%.

For `Cc1cc(C)cc(N2C(=O)NC(=O)/C(=C\c3ccc(F)cc3)C2=O)c1`, the displacement stood at 7.7%.

As to `N#C/C(=C\c1ccc(Cl)cc1)c1nn(CCO)c(N)c1C#N`, the displacement was determined as 11.2%.

For the molecule `CCOc1cc(C2C(C(=O)OC)=C(C)NC(C)=C2C(=O)OC)ccc1O`, the displacement came out at 0.1%.

`CC(=O)Oc1ccccc1/C=C1\C=C(c2ccc(C)cc2)OC1=O`: the displacement was -0.2%.

`COc1ccc(C(=O)Nc2sc3c(c2C#N)CCCCC3)cc1`: the displacement was -3.4%.

`COc1cc([N+](=O)[O-])ccc1-c1ccc(/C=C2\C(=O)N(c3ccc(S(N)(=O)=O)cc3)N=C2C)o1`: the displacement turned out to be 5.3%.

As for `COc1cccc(C2C(C(=O)Nc3ccccc3)=C(C)N=c3s/c(=C\c4ccc(N(C)C)cc4)c(=O)n32)c1` (centres undefined), the displacement was 73.6%.

On to `O=C1NC(=S)S/C1=C\c1cn(CCOc2ccccc2F)c2ccccc12`, for which the displacement is -62.3%.

As for `Cc1cc(/C=C2\C(=O)NC(=O)N(c3cccc(F)c3)C2=O)c(C)n1-c1cccc([N+](=O)[O-])c1`, the displacement was 12.3%.

Turning to `COc1ccc(N2C(=O)C3C4C=CC(C5CC45)C3C2=O)c([N+](=O)[O-])c1` (centres undefined), the displacement is 12.7%.

Turning to `Cc1ccc(/C=N/N=C/c2ccc(C)cc2)cc1`, the displacement was 2.2%.

`COC(=O)C1=C(C)N(c2ccccc2F)C(=O)/C1=C\c1sccc1C`: the displacement was found to be 7.8%.

For the molecule `Cc1ccc(NC2C=CS(=O)(=O)C2)cc1C` (centres undefined), the displacement was 6.7%.

Turning to `CC(=O)C1=C(O)C(=O)N(c2nc3ccccc3s2)C1c1ccccc1F` (centres undefined), the displacement amounted to -8.5%.

Consider `O=C(O)CCC(=O)Nc1ccc(CC(=O)O)cc1`, for which the displacement is 21.4%.

With `COc1cc(/C=C2\C=C(c3ccc(Cl)cc3)OC2=O)cc(Br)c1OC`, the displacement is -9.5%.

As for `Cn1c(/C=C/c2ccc([N+](=O)[O-])cc2)nc2ccccc2c1=O`, the displacement is 2.9%.

`N#C/C(=C(/O)CO/N=C/c1ccccc1Cl)c1nc2ccccc2[nH]1`: the displacement turned out to be 53.6%.

In the case of `Cc1ccc(Nc2ccc([N+](=O)[O-])ccc2=O)cc1`, the displacement came out at 136%.

On to `COC(=O)c1cc(C(=O)N2CCCC2)cc([N+](=O)[O-])c1`, for which the displacement is 12.7%.

For the molecule `CCOc1ccc(N2C(=O)CC(SC(=NC)Nc3ccc4c(c3)OCO4)C2=O)cc1` (centres undefined), the displacement amounted to -6.7%.

Consider `O=C1OC(c2ccccc2F)=N/C1=C\c1cccc(I)c1`, for which the displacement was -0.4%.

Take `C/C(=N/NC(=O)c1cccnc1)c1cc(O)ccc1O`: the displacement was -12%.

For `O=C(CSc1nc2ccccc2s1)c1ccc2ccccc2c1`, the displacement stood at 11.9%.

For `COc1ccc(-c2ccc(/C=C/C(=O)c3ccc(C)cc3)o2)cc1`, the displacement worked out at 91.1%.

`Cc1ccc(N2C(=O)NC(=O)/C(=C\c3ccc(N(C)C)o3)C2=O)cc1`: the displacement is -134%.

As for `N#Cc1c2c(c(N3CCN(c4ccccn4)CC3)n3c1nc1ccccc13)CCC2`, the displacement was 2.1%.

Regarding `CN(C)c1ccc(NS(=O)(=O)c2ccc(N3C(=O)CCC3=O)cc2)cc1`, the displacement amounted to 19.2%.

Consider `O=C(CCCN1C(=O)/C(=C\c2cccs2)SC1=S)Nc1nc2ccccc2s1`, for which the displacement is 12.7%.

With `Cc1ccccc1NC(=O)c1ccc(C)c(S(=O)(=O)NCc2ccccc2)c1`, the displacement is -9.5%.

For the molecule `COc1ccc(-c2cc(C(=O)Nc3ccccc3OC)c3ccccc3n2)cc1`, the displacement was 14.2%.

Consider `O=C1OC(/C=C/c2ccccc2)=NC/1=C/c1cccc([N+](=O)[O-])c1`, for which the displacement amounted to 98.4%.

With `COC(=O)c1c(NC(=O)/C=C/c2ccco2)sc(C)c1C`, the displacement is -12.6%.

As to `CC(=O)NC1=NC(=O)/C(=C\c2cccs2)S1`, the displacement worked out at 109%.

As to `O=C(Nc1nc(-c2ccc(Cl)cc2)cs1)c1ccc(S(=O)(=O)N2CCCCC2)cc1`, the displacement was determined as -9.5%.

Consider `O=C(C1=C(O)C(=O)N(c2nncs2)C1c1ccccc1F)c1cccs1` (centres undefined), for which the displacement worked out at 129%.

For `O=[N+]([O-])c1ccc(-c2noc(-c3ccccc3Br)n2)cc1`, the displacement is 4.3%.

Consider `Cc1ccc(-c2ccc(C(=O)Nc3cccnc3)o2)cc1Cl`, for which the displacement was 5.6%.

Values taken from PubChem BioAssay AID1240 (Sanford-Burnham Center for Chemical Genomics, 2008).
